Results filed as inconclusive are left out. Entries that show only a call come without a potency. Calls of active or inactive are those of the source. The call rests on the fitted dose curve; in most records, active means well fitted cell-killing curve with a large enough effect; inconclusive means small, poorly fitted or top-dose-only effect, or effect the other way; inactive means flat fitted curve, though single readings scatter. *1 amine or outer side, *2 acyl side, *3 side chain or, on linkers, in order; H or OH if unused. Where a SMILES comes first, the peptide text is derived from it. [ ]: non-standard residue; d: D form. X13 = O=C(C(CC(O)CO)O[*:1])[*:2]; NMeV = CN[CH](C(=O)O)C(C)C; NMeA = CN[CH](C)C(=O)O; βAla = NCCC(=O)O
tested on: Hek293T; assay: Primary qHTS to identify gynecologic anti-cancer compounds using libraries of approved drugs and bioactive compounds (AID 1345084); details: Gynecologic cancer cell panel viability, ATPlite luminescence, 48 h, control line for the selectivity index; series mostly up to 57.5 µM; further: nearly all actives have a fitted effect of over 55% in size
Outline: (§1)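 Cells, 1,000 per well, were allowed to settle for 16 h at 37 C before compound addition. Five concentrations were tested for 48 h, and viability was read by ATPlite luminescence after 15 min at room temperature.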

SMILES	Potency	activity change, negative = cytotoxicity
NC(Cc1c[nH]c2ccc(O)cc12)C(=O)O (stereo not drawn)	inactive	
CCN=C1N[C@@H]2[C@@H](O)[C@H](O)[C@@H](CO)O[C@@H]2S1	inactive	
O=C(NC1CCN(CC(F)(F)F)CC1)c1ccc(-c2cccc(F)c2)nc1	inactive	
COc1cc(/C=C/C(=O)O[C@H]2[C@@H]3C=CO[C@@H](O[C@@H]4O[C@H](CO)[C@@H](O)[C@H](O)[C@H]4O)[C@@H]3[C@@]3(CO)O[C@@H]23)ccc1O	inactive	
C[C@@H]1[C@H](O)[C@@H]2OC(=O)C3=C2[C@H](CCC3)[C@@]12C[C@@H](c1ccoc1)OC2=O	inactive	
CC1OC(OC2CCC3(C)C(CCC4(C)C3C=CC35OCC6(CCC(C)(C)CC63)CCC45C)C2(C)CO)C(OC2OC(CO)C(O)C(O)C2O)C(O)C1OC1OC(CO)C(O)C(O)C1O (stereo not drawn)		6.69% [at 11.6 µM] (inactive)
CCC(C)C1NC(=O)C2CCCN2C(=O)C(CC(O)CO)OC(=O)CCNC(=O)C(C)N(C)C(=O)C(C(C)C)N(C)C1=O (stereo not drawn) (cyclo([X13]PI[NMeV][NMeA][βAla]); configuration not given here)	inactive	
CC(O)C(=O)/C=C/C=C/C(=O)OC1C=C2COC(=O)C2(O)C2(C)CCCC(C)(C)C12 (stereo not drawn)	inactive	
CC(C)C(O)(CO)CCO[C@@H]1O[C@H](CO[C@H]2OC[C@](O)(CO)[C@H]2O)[C@@H](O)[C@H](O)[C@H]1O (stereo partly drawn)	inactive	
Nc1ncnc2c1ncn2[C@H]1O[C@@H](C(=O)N2CCN(CC(=O)Nc3cccc4c3CNC4=O)CC2)[C@H](O)[C@@H]1O	inactive	

tested on: JEG-3; assay: as above; details: Gynecologic cancer cell panel viability, ATPlite luminescence, 48 h; series mostly up to 57.5 µM
Outline: as §1

SMILES	Potency	activity change, negative = cytotoxicity
COC(=O)C1=CO[C@@H](O[C@@H]2O[C@H](CO[C@@H]3O[C@H](CO)[C@@H](O)[C@H](O)[C@H]3O)[C@@H](O)[C@H](O)[C@H]2O)[C@@H]2C(CO)=CC[C@H]12	inactive	
CSCC1OC(n2cnc3c(=O)[nH]cnc32)C(O)C1O (stereo not drawn)	inactive	
COc1cc(C)c(C(=O)OC2C(C)OC(OC3CCC(C)C4C3C=C(C)C3/C(C)=C\CC/C(C)=C/C5(C)C=C(C(=O)O)C(C)CC56OC(=O)/C(=C(\O)C34C)C6=O)C(O)C2O)c(OC)c1 (stereo not drawn)		-0.361% [at 11.6 µM] (inactive)
OC[C@H]1O[C@@H](OCc2ccccc2)[C@H](O[C@@H]2OC[C@@H](O)[C@H](O)[C@H]2O)[C@@H](O)[C@@H]1O	inactive	
Nc1ccc(-n2nc(C(F)(F)F)cc2C(F)(F)F)cc1	inactive	
Oc1ccc(CC2NCCc3cc(O)c(O)cc32)cc1 (stereo not drawn)	inactive	
NCCCCN(Cc1nc2ccccc2[nH]1)[C@H]1CCCc2cccnc21	inactive	
C/C(=C\C1CCC(C)C2CCC3(C)OC123)C(=O)O (stereo not drawn)	inactive	
CC1=C2C3OC(=O)C(C)C3(O)CCC2(C)CCC1 (stereo not drawn)	inactive	
O=C(N[C@H](Cc1ccccc1)C(=O)O)c1sc2cc(F)ccc2c1Cl	inactive	
CC(=O)c1ccc(O[C@@H]2O[C@H](CO[C@@H]3OC[C@@H](O)[C@H](O)[C@H]3O)[C@@H](O)[C@H](O)[C@H]2O)cc1	inactive	
C=C1C[C@H](O)[C@@H](O)[C@@]2(C)C1[C@@H](O)[C@H]1OC(=O)C3[C@@H](C)[C@@H](O)[C@H](O)C2[C@]31C (stereo partly drawn)	inactive	
CCCC/C=C\CCCCCc1cc(=O)c2ccccc2n1C	inactive	
Cn1cc(Nc2cnccc2C(=O)O)c2cccnc21	inactive	
C[C@H]1[C@H](C)C[C@@H](C(=O)O)C2CC[C@]3(C)C(=CC[C@@H]4[C@@]5(C)CC[C@H](O)C(C)(C)[C@@H]5CC[C@]43C)[C@@H]21 (stereo partly drawn)	inactive	
C=CC(C)(O)CC/C=C(\C)C(=O)O[C@@H]1[C@@H](O)[C@H](OC(C)(C=C)CC/C=C(\C)C(=O)O)O[C@H](CO)[C@H]1OC(=O)/C(C)=C/CCC(C)(O)C=C (stereo partly drawn)	inactive	
CC1(C)CC[C@]2(C(=O)O[C@@H]3O[C@H](CO)[C@@H](O)[C@H](O)[C@H]3O)CC[C@]3(C)C(=CCC4[C@@]5(C)CC[C@H](O[C@@H]6O[C@H](C(=O)O)[C@@H](O)[C@H](O)[C@H]6OC6OC(CO)C(O)C(O)C6O)C(C)(C)C5CC[C@]43C)[C@@H]2C1 (stereo partly drawn)		4.48% [at 11.6 µM] (inactive)
COc1cccc(C)c1C(=O)O[C@@H]1C[C@H](O[C@H]2[C@H](O)C[C@H](O[C@@H]3CCC[C@H]4[C@H]3C=C[C@@H]3CCCC/C=C/[C@H]5C=C(C(=O)O)[C@@H](C)C[C@@]56OC(=O)C(=C6O)OC(=O)[C@@]34C)O[C@@H]2C)O[C@H](C)[C@H]1O		-0.859% [at 11.6 µM] (inactive)
